Data on 40 molecules can be found in PubChem BioAssay (NCI).

The panel holds about 79,000 compounds, 15% with a hit somewhere; the sample as a whole holds those more often. Unmarked numbers belong to inactive results. Active and inactive are the calls of the source. No stated cut-off is given here; in the data, active means growth inhibition above about 70%; inactive means the rest.

The first test can be described thus: NCI Yeast Anticancer Drug Screen. Data for the rad50 strain (AID 155).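 Further: 0% = growth of vehicle-only cultures of the same strain.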 The note with it: S. cerevisiae rad50 strain growth inhibition; at 50.0 µM; stronger effect = higher value. The method, boiled down:
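Yeast carrying a defined DNA repair defect were exposed to test compounds, and growth was compared with vehicle-treated controls to give percent inhibition.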
`O=[N+]([O-])C(Cl)C(Cl)C(Cl)=C(Cl)Cl` (stereo not drawn): the growth inhibition was 23.9%.

Take `CCOC(=O)C(C#N)(Cc1c(-c2ccccc2)[nH]c2ccccc12)NC(C)=O` (stereo not drawn): the growth inhibition is -4.25%.

As to `Cc1cc2c(C(C)C)c(O)c(O)c(C=Nc3cccc(O)c3)c2c(O)c1-c1c(C)cc2c(C(C)C)c(O)c(O)c(C=Nc3cccc(O)c3)c2c1O`, the growth inhibition is 27.8%.

For `c1ccc2sc(-c3nc4ccccc4s3)nc2c1`, the growth inhibition is 26.3%.

`Clc1ccc(-c2nnc(-c3ccccc3)o2)cc1Cl`: the growth inhibition is -8.4%.

As for `COc1cccc(NC(=O)CC(=O)Nc2cccc(OC)c2)c1`, the growth inhibition is -5.05%.

Consider `Cc1ccccc1C(=O)c1ccc2ccccc2c1`, for which the growth inhibition is 11.4%.

In the case of `Cc1ccc2ccccc2[n+]1CC(=O)c1ccc2c(c1)OCO2`, the growth inhibition is -3%.

A short description of another test: NCI Yeast Anticancer Drug Screen. Data for the sgs1 mgt1 strain (AID 161).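 Further: 0% = growth of cultures given vehicle only.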 Particulars: S. cerevisiae sgs1 mgt1 strain, at 50.0 µM, stronger effect = higher value. The method, boiled down:
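Growth of a repair-deficient yeast mutant was monitored after compound treatment and expressed as inhibition relative to vehicle-treated cultures.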
Take `C=C1C(=O)C23C(O)CC4C5(C)CCCC4(C(O)OC5)C2C(OC(C)=O)CC1C3O` (stereo not drawn): the growth inhibition is 11.4%.

Regarding `O=C(O)CCCCC(=O)c1cc(O)ccc1O`, the growth inhibition was 2.55%.

As to `COc1nc(NC2OC(COC(C)=O)C(OC(C)=O)C(OC(C)=O)C2OC(C)=O)c(-c2csc(N)n2)c(=O)n1C` (stereo not drawn), the growth inhibition is -18.8%.

Take `CSc1ccc(/C=C/c2ccnc3ccccc23)cc1`: the growth inhibition was 20.7%.

Take `Clc1cnnc(Cl)c1N/N=C/c1ccco1`: the growth inhibition was 13%.

In the case of `C/C(=C(/O)c1ccc(Cl)cc1)c1nc2cc(Cl)cc([N+](=O)[O-])c2[nH]c1=O`, the growth inhibition is 24.6%.

With `CC(=O)Nc1ccc2c(c1)N(O)C(=O)C2(C)C`, the growth inhibition was 11.4%.

On to `CCN(C(=O)CCl)c1ccccc1`, for which the growth inhibition is -0.1%.

Turning to `C[C@H](CCc1nc(C#N)c(N)o1)[C@H]1CC[C@H]2[C@@H]3CCC4C[C@@H](O)CC[C@]4(C)[C@H]3C[C@@H](O)[C@]12C` (stereo partly drawn), the growth inhibition was 86% (active).

With `COc1cccc(NC(=O)CC(=O)NN2C(=O)/C(=C/c3ccc(N(CCC#N)CCC#N)cc3)N=C2c2cc([N+](=O)[O-])ccc2Cl)c1`, the growth inhibition was 16.4%.

On to `Cc1cc(C)c(COCc2c(C)cc(C)cc2C)c(C)c1`, for which the growth inhibition is -0.55%.

On to `Cc1nc2c(Cl)cc(Cl)cc2c(Cl)c1CCCl`, for which the growth inhibition is 49.5%.

For `COc1ccc(OC)c(NC(=O)Nc2nccs2)c1`, the growth inhibition was 29.1%.

Regarding `Cc1ccc2ccccc2c1CC(=O)NN`, the growth inhibition was -0.6%.

As to `CCC12C[N+]3([O-])CCc4c([nH]c5ccccc45)C(C(=O)OC)(c4cc5c(cc4OC)N(C)C4C(O)(C(=O)OC)C(OC(C)=O)C6(CC)C=CCN7CCC54C76)CC(C3)C1O2` (stereo not drawn), the growth inhibition was -14%.

In the case of `Nc1nnc2cc(Br)ccc2n1`, the growth inhibition was 17.7%.

For `NNC(=O)C1CC1`, the growth inhibition is -5.65%.

Take `Cc1cccc(C)c1NC(=O)Nc1cccc(C(F)(F)F)c1`: the growth inhibition was -14.7%.

As for `CC1=CC(C)(C)NC(=S)N1c1cccc2c(S(=O)(=O)O)cccc12`, the growth inhibition is -11.2%.

On to `CNC(=O)N(C)C(=O)c1ccncc1C(=O)N(C(=O)NC1CCCCC1)C1CCCCC1`, for which the growth inhibition is 7.15%.

Turning to `C[N+](C)(C)/N=C1\CC2CCC1C2` (stereo not drawn), the growth inhibition was -5.55%.

Regarding `O=C(O)CCC(=O)Nc1cc(C(F)(F)F)ccc1Cl`, the growth inhibition was 7.8%.

`COc1cc(/C=C(\OC(C)=O)c2ccc3c(c2)OCO3)cc(OC)c1OC`: the growth inhibition is 33.2%.

For the molecule `Cc1ccnc2ccccc12`, the growth inhibition was -1.6%.

Take `CCOc1ccc2nc(NC(=O)C(=O)C(C#N)CC(C)(C)C=O)sc2c1` (stereo not drawn): the growth inhibition is -17.6%.

With `COc1ccc(OC)c2cc3c(cc12)C(=O)C(C)=C(C)C3=O`, the growth inhibition is 10.8%.

Regarding `CCCCCCCCCCCCCCCC(=O)OCC1OC(n2ccc(N)nc2=O)C(O)C1O` (stereo not drawn), the growth inhibition is 3.2%.

On to `CC(=O)OC1CCC2(C)C3=CCC4(C)C(C(C)=O)=CCC4C3CCC2C1` (stereo not drawn), for which the growth inhibition was -29.2%.

In the case of `CCCCC[N+](CCCCC)(CCCCC)CCCCC`, the growth inhibition was -27.4%.

With `COC(=O)c1nc(=S)[nH]c(C(=O)OC)c1C(=O)c1ccccc1O`, the growth inhibition is 14.1%.

`COC(=O)[C@@H]1CON(Cc2ccccc2)C1CC1(C)OCCO1` (stereo partly drawn): the growth inhibition is 23.8%.

`COc1ccc(C2=C(C#N)C(=C(C#N)C#N)NC(N)=C2C#N)cc1`: the growth inhibition was -21.8%.

For the molecule `O=[N+]([O-])C(Cl)C(Cl)C(Cl)=C(Cl)Cl` (stereo not drawn), the growth inhibition was 51%.

For `CCOC(=O)C(C#N)(Cc1c(-c2ccccc2)[nH]c2ccccc12)NC(C)=O` (stereo not drawn), the growth inhibition was 4.85%.

On to `Cc1cc2c(C(C)C)c(O)c(O)c(C=Nc3cccc(O)c3)c2c(O)c1-c1c(C)cc2c(C(C)C)c(O)c(O)c(C=Nc3cccc(O)c3)c2c1O`, for which the growth inhibition was 44%.

For `c1ccc2sc(-c3nc4ccccc4s3)nc2c1`, the growth inhibition was 5.55%.

Regarding `Clc1ccc(-c2nnc(-c3ccccc3)o2)cc1Cl`, the growth inhibition was -0.4%.

On to `COc1cccc(NC(=O)CC(=O)Nc2cccc(OC)c2)c1`, for which the growth inhibition was -8.4%.

As for `Cc1ccccc1C(=O)c1ccc2ccccc2c1`, the growth inhibition was 28.2%.

Regarding `Cc1ccc2ccccc2[n+]1CC(=O)c1ccc2c(c1)OCO2`, the growth inhibition was -0.6%.
